# Source: ChEMBL document CHEMBL3988442, “University of Dundee, Small-Polar-MMV Screening Library” (2021)
# Out of some 48,000 compounds screened, about 13,000 (27%) showed an effect of 50% or more. This is one part of the list.
# Tested on: Wolbachia pipientis
# Experiment: Anti-Wolbachia Cell-Based Screen
# Format: functional
# Design: scale not given: in the data most compounds retested in dose-response had high values
# Conditions: 5 µM
row,Structure (SMILES),Percent Effect [%]
1,Cc1ccsc1CNc1cc(N2CCCC2CO)ncn1 (centres undefined),12.33
2,CO[C@H]1C[C@@H](O)C12CCN(CCOc1ccc(Cl)cc1)CC2,86.28
3,CC(C)N(CC(N)=O)C(=O)c1cc(F)ccc1N1CCN(C)CC1,95.17
4,CCC(C)(C)NC(=O)c1ccc(NC(=O)NCc2cc(C)no2)cc1,-4.635
5,CN(Cc1ccc(F)c(F)c1)C(=O)CCc1nc(-c2nnc[nH]2)no1,-9.092
6,CN(Cc1cscn1)Cc1cc2c(cc1Br)OCO2,7.123
7,Cc1cc2[nH]c(CN3CCOC(c4ccc(Cl)cc4)C3)cc(=O)n2n1 (centres undefined),-2.359
8,CO[C@@H]1CN(c2ccccc2)S(=O)(=O)[C@@]12CCN(C(C)=O)C2,94.97
9,Cn1cc(CN2CCOCC3(C2)CN(c2ccccc2)C(=O)CO3)cn1.O=C(O)C(F)(F)F (centres undefined),-5.421
10,C=Cc1ccc(C(=O)NC2CCCc3nc(N(C)C)ncc32)cc1 (centres undefined),4.134
11,O=C(c1cnco1)N1CCCC(Cc2cccc3ncccc23)C1 (centres undefined),-11.15
12,O=C(O)C(c1ccc2[nH]ccc2c1)N1CCN(c2cnccn2)CC1 (centres undefined),-11.7
13,CCC[C@@H]1CN(Cc2cnc3c(S(C)(=O)=O)cnn3c2)C[C@H]1N(C)C,-11.35
14,COCCN1CCC1c1cc(N)nc(C)n1 (centres undefined),66.06
15,Cn1cc(CNC2CCS(=O)(=O)C2)c(-c2cc3ccccc3o2)n1 (centres undefined),-8.31
16,CCNC(=O)C1CCCN(C(=O)Nc2cc(C#N)ccc2OCC)C1 (centres undefined),2.708
17,COc1ccccc1N1CCC(CNS(=O)(=O)c2cccc(C#N)c2)C1 (centres undefined),87.58
18,CC1CCN(C(=O)c2ccn(COc3ccc(F)cc3)n2)CC1,3.69
19,O=C(O)C(F)(F)F.O=C([C@@H]1COC[C@H]2CN(C3CCCC3)C[C@H]21)N1CCCO1,17.11
20,COCC1(CNC(=O)[C@@]23CNC[C@@H]2CN(C2CCCC2)C3)CC1,-67.22
21,CC1CCCCN1C1CN(C(=O)c2sccc2S(N)(=O)=O)C1 (centres undefined),5.602
22,N#CCCN(CC1CCCO1)C(=O)c1ccsc1 (centres undefined),115.2
23,Cc1cnn(C2CCCN(C(=O)CCCc3ccccn3)C2)c1 (centres undefined),102.3
24,CCc1c(C)nc2n(c1=O)CC(C(=O)Nc1nc3c(s1)CCCC3)CS2 (centres undefined),1.424
25,CC(NC(=O)N(C)Cc1ccsc1)c1nncn1C (centres undefined),-12.05

row,Structure (SMILES),Percent Effect [%]
1,CC(=O)N1CCc2c(nc(-c3ccccn3)nc2N(C)CC(O)CO)C1 (centres undefined),1.269
2,O=C(Nc1cnccn1)[C@@H]1CC[C@@H]2[C@@H](CCN2Cc2nccs2)O1.O=C(O)C(F)(F)F,114.9
3,CC(NC(=O)NCc1cccnc1N(C)C)c1cccs1 (centres undefined),91.27
4,CN1CCC(C(=O)N2CCN(Cc3cccc(Cl)c3)CC2)CC1=O (centres undefined),1.504
5,OC(CN(Cc1ccccc1)Cc1ccncc1)c1cccs1 (centres undefined),13.62
6,CN(CCc1ccccn1)c1cnn(C)c(=O)c1Br,101.4
7,CN(C)Cc1ccc(C(N)=O)cc1NC(=O)c1cccc(C#N)c1,-8.387
8,COc1cccc(C(=O)Nc2cc(CC(C)C)nn2C)c1,-2.904
9,Cn1cc(-c2cnc(N3CCOCC3)nc2)cc1C(=O)O,-1.361
10,CNC(=O)Cc1noc(-c2cc3c(s2)CCCCCC3)n1,-5.82
11,CN(CCc1ccccn1)C(=O)c1cccs1.Cl,100.7
12,CN(C)C(=O)CN1CCC2(C1)CN(CC1CCOCC1)C2,-9.984
13,Cn1ccnc1C1CCN(S(=O)(=O)c2ccc3c(c2)OCCO3)CC1,-44.72
14,CCOC(=O)N1CC(=O)N(Cc2cccc(OC)c2OC)CC(O)C1 (centres undefined),107.9
15,CC(C)c1nnc2n1CCN(c1nc3ccccc3o1)C2,11.04
16,CCn1cc2c(n1)C(COC)CN(c1ccc(C)nn1)C2.O=C(O)C(F)(F)F.O=C(O)C(F)(F)F (centres undefined),2.14
17,COCCS(=O)(=O)N(Cc1ccsc1)c1ccccc1,-9.25
18,CNC(=O)C(C)(C)NC(=O)c1cc(COc2cccc(C(C)=O)c2)[nH]n1,5.939
19,Cc1cc(C(C)(O)CNC(=O)CCOCC(C)C)c(C)o1 (centres undefined),51.29
20,Cc1cccc(NC(=O)c2[nH]nc(C(C)C)c2Br)n1,122.8
21,CCCS(=O)(=O)NC(=O)c1ccc(-n2nc(C)cc2C)cc1,-12.15
22,CCc1nccn1C1CCCN(C(=O)CCc2nc(C(C)C)no2)C1 (centres undefined),1.838
23,COCC(=O)N1CCC2(CC1)CCN(Cc1ccccn1)C2=O.O=C(O)C(F)(F)F,-18.96
24,CC(SCCNS(=O)(=O)c1cnn(C)c1)c1cccs1 (centres undefined),10.16
25,CC(Cn1cccn1)NC(=O)NCc1ccc(S(N)(=O)=O)cc1 (centres undefined),4.625

row,Structure (SMILES),Percent Effect [%]
1,CC1c2ncc(COCC3CCCC3)n2CCN1S(=O)(=O)N(C)C (centres undefined),-21.16
2,CC(Cn1cccn1)NCc1nc(-c2cccc(Cl)c2)no1 (centres undefined),-1.118
3,COc1ccc(S(=O)(=O)NCC(N)c2ccccc2)c(C)c1.Cl (centres undefined),-12.16
4,Cc1nc2ccccc2nc1CN1CCCCC1Cn1cncn1 (centres undefined),-2.917
5,Fc1ccc(F)c(CN2CCC(c3n[nH]c4ncccc34)CC2)c1.O=C(O)CC(O)(CC(=O)O)C(=O)O,96.71
6,COc1cc(C)nc(N2CCN(C(=O)CCc3ccncc3)CC2)n1,-15.67
7,CCCS(=O)(=O)NC(=O)c1ccc(Br)o1,-3.964
8,Cc1cc(C)nc(N2C[C@H]3OC(=O)N(CCc4cccc(Cl)c4)[C@H]3C2)n1,-8.827
9,Cc1nccc(-c2cccc(NCc3nc(C(C)C)no3)c2)n1,4.778
10,COCc1ccccc1C(=O)NCC(c1c(F)cccc1F)N(C)C (centres undefined),-0.8203
11,Cc1nc(N2CCOCC2)nc(C)c1NC(=O)c1ccco1,3.58
12,NC(=O)c1ccc(S(=O)(=O)NC(=O)COc2ccc3c(c2)CCC3)cc1,-8.361
13,CN(C)S(=O)(=O)CCNc1ncc2c(n1)CCN2c1ccccc1,-5.162
14,Cc1cccc(CN2CCCC2(C(N)=O)c2cnccn2)n1 (centres undefined),94
15,COCCn1ccc2ccc(C(=O)N3CCN(C(C)=O)CC3)cc21,108.9
16,O=C(c1ccno1)N1CCO[C@]2(CCC[C@@H]2COCc2ccncc2)C1,-0.3534
17,Cc1ccc2oc(=O)n(CCC(=O)N3CCCC4(CNC(=O)O4)C3)c2c1 (centres undefined),-2.854
18,CCCc1cnc(C)nc1NC(C)Cc1cnccn1 (centres undefined),-13.48
19,CCOc1nc2cnccc2n(CC(=O)Nc2ccccc2OC)c1=O,90.9
20,CN(C)S(=O)(=O)N1CCC2(CCCN(Cc3ccc(F)cc3)C2=O)C1 (centres undefined),-3.561
21,COc1cccc(CC2CCCN2CCCC#N)c1 (centres undefined),4.783
22,COc1cc(CNC(=O)NCCCF)cc(Br)c1OC,-2.867
23,CCN1CCOCC12CCN(C(=O)C1CCCC1)CC2.O=C(O)C(F)(F)F,72.95
24,COCC1CN(Cc2cccc(C#N)c2)Cc2nccn2C1 (centres undefined),107.2
25,O=C1NC2(Cc3ccccc31)CN(CC1CCCC1)C2,92.98

row,Structure (SMILES),Percent Effect [%]
1,O=C(NCCNC(=O)C1CC1)c1sccc1Br,0.3352
2,O=C(NCC[S+]([O-])c1ccccc1)c1ccc2[nH]c(=O)[nH]c2c1 (centres undefined),103.1
3,Cc1ccc(C(=O)N2CC[C@@H]3CN(C4CCOCC4)CCO[C@@H]3C2)o1.O=C(O)C(F)(F)F,105.9
4,Cc1nn2c(nc1=O)-c1ccccc1NC2C(=O)O (centres undefined),-8.075
5,CC(c1ncc(C(C)(C)C)o1)N1CCN(c2ccncc2)CC1 (centres undefined),-9.491
6,Cc1cc(NC(=O)CN2CCN(c3nccs3)C(C)C2)on1 (centres undefined),108.7
7,CCSc1ncc(-c2cc(C3CC3)nc(N)c2C#N)cn1,99.54
8,Cc1cccn2c(CNC(C)CCc3ccc(O)cc3)cnc12 (centres undefined),-2.833
9,N#Cc1ccnc(N2CCN(CC(O)c3ccccc3Cl)CC2)c1 (centres undefined),-8.703
10,CC(C1CCN(Cc2ccccc2OC(F)F)CC1)N1CCOCC1 (centres undefined),23.13
11,Cc1ccc(CN2CCCC3(COCCN(Cc4c[nH]nn4)C3)C2)o1.O=C(O)C(F)(F)F.O=C(O)C(F)(F)F (centres undefined),-14.33
12,Cn1nc(COc2cncnc2)c2c1CCN(Cc1ccccn1)C2.O=C(O)C(F)(F)F,8.456
13,CC(C)n1cnc2c1C(C(=O)N1CCCC1)N(CC1CC1)CC2.O=C(O)C(F)(F)F (centres undefined),12.69
14,O=S1(=O)CCC(S(=O)(=O)c2cccc(S(=O)(=O)N3CCCC3)c2)C1 (centres undefined),102.5
15,Cc1nc(-c2ccccc2F)sc1C(=O)N1CCN(C)CC1,3.843
16,O=C(NC1CCS(=O)(=O)C1)N1CCN(c2cnccn2)CC1 (centres undefined),3.203
17,Cc1noc(CCNC(=O)c2ccc(N(C)C)c(F)c2)n1,-15.61
18,Cc1cc(C(=O)NC2CCc3c(ccc(=O)n3CCN(C)C)C2)no1 (centres undefined),93.45
19,Cn1c(=O)oc2ccc(NC(=O)N3CCc4ccccc4C3)cc21,3.021
20,Brc1csc(CNCc2nnc3n2CCC3)c1,-6.201
21,CN(C)Cc1nc(-n2cnc(C(=O)NCC3CC3)c2)n2ccccc12,123.3
22,Cc1nsc(N2CCCN(C(=O)NCc3cccnc3)CC2)n1,-3.745
23,Cc1ccc(N2CCCC(NCc3nc(C)c(C)o3)C2)nn1 (centres undefined),-3.745
24,Cc1cc2n(n1)CC(CNC1CCN(Cc3ccccc3C)CC1)CN2 (centres undefined),-1.399
